From the supplement of paper PMC7184167

system: replication-induced senescent mouse newborn dermal fibroblasts (NBF); experiment: relative cell viability of senescent cells (fraction); higher = less killing of senescent cells; details: 1 µM; 3 days
Method: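 Replication-induced senescent newborn mouse skin fibroblasts (NBFs) in 24-well plates were treated with a Selleck FDA-approved drug library at 1 µM for 3 days.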

| Structure (SMILES) | relative cell viability |
| --- | --- |
| CC(C)CN(C[C@@H](O)[C@H](Cc1ccccc1)NC(=O)O[C@H]1CCOC1)S(=O)(=O)c1ccc(N)cc1 [Amprenavir] | 1.06 |
| CCCc1cc(C(N)=S)ccn1 [Protionamide] | 1.02 |
| Nc1ncn([C@@H]2O[C@H](CO)[C@@H](O)[C@H]2O)c(=O)n1 [Azacitidine] | 0.436 |
| Oc1ncnc2[nH]ncc12 [Allopurinol] | 0.796 |
| COc1cc(Nc2nc3ccccc3nc2NS(=O)(=O)c2ccc(NC(=O)c3ccc(C)c(OC)c3)cc2)cc(OC)c1 | 0.969 |
